Data on one sequence can be found in article PMC7862700, “An all-to-all approach to the identification of sequence-specific readers for epigenetic DNA modifications on cytosine”.

Common to all, as to experiment: DAPPL (digital affinity profiling via proximity ligation, sequencing); 10 mM Tris-HCl pH 7.5, 50 mM NaCl, 1 mM DTT, 4% glycerol, room temperature, 30 min; GST-TFs on glutathione beads, 16-mer random dsDNA library, 0.1% formaldehyde crosslink after washing; high values mean tight binding
What all share (settings): protein: recombinant; tags: N-terminal GST; dsDNA, one strand shown

The target of experiment [1] is T1, FLI1 (Homo sapiens, UniProt Q01543 1-452).
T1 sequence: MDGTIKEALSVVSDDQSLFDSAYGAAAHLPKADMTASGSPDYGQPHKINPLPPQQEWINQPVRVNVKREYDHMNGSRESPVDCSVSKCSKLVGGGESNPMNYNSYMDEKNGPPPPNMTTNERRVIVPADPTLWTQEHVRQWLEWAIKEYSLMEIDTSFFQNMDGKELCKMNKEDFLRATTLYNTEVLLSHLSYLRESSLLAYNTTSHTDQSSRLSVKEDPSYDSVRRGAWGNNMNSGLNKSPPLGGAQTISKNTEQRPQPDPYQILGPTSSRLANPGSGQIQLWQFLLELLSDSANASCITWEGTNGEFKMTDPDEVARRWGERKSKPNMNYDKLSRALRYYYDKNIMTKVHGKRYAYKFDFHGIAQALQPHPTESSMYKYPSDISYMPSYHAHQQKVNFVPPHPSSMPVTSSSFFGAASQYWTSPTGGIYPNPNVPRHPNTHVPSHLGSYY
In a few lines:
(§1)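 Sequencing on an Illumina NextSeq500 followed washing, crosslinking with 0.1% formaldehyde, proximity ligation (BsaI/T4 ligase, 1 h, 37 °C) and PCR amplification of pools that had been incubated for 30 min at room temperature with 200 nmole of a random double-stranded 16-mer DNA library in Tris/NaCl/DTT/glycerol buffer. Each pool held DNA-barcoded human transcription factors, expressed in yeast as GST fusions and captured on glutathione beads, plus a tag-only sample. Binding signal is a hexamer's read frequency for a factor divided by its frequency in the tag-only sample.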

For experiment [2], the target named is T2, ELK1 (Homo sapiens, UniProt P19419 1-428).
T2 sequence: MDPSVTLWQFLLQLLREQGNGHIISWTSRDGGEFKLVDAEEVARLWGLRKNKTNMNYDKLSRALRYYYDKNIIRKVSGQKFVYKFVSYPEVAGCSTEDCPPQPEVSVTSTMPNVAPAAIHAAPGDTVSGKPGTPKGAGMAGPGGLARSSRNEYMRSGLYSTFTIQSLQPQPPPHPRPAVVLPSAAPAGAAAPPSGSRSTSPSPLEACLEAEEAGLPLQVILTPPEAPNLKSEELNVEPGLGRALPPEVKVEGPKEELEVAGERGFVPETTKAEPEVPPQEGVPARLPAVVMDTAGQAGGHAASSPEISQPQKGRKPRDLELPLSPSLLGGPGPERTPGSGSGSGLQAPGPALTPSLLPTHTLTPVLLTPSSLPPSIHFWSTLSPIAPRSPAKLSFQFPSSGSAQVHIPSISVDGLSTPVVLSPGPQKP
An outline of the steps: as §1

Experiment [3] deals with T3, GABPA (Homo sapiens, UniProt Q06546 1-454).
T3 sequence: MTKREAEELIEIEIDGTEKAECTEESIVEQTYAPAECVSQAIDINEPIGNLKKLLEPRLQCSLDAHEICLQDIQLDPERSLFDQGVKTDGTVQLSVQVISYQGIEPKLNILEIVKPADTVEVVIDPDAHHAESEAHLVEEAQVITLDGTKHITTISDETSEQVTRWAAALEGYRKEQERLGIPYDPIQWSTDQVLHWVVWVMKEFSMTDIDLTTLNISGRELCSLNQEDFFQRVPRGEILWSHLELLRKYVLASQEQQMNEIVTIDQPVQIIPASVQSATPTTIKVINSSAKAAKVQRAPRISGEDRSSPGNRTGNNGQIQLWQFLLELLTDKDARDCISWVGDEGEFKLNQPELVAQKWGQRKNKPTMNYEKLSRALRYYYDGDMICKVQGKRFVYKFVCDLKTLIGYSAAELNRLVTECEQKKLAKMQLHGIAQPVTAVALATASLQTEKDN
An outline of the steps:
as §1

Experiment [4] addresses T4, ERG (Homo sapiens, UniProt P11308 1-479).
T4 sequence: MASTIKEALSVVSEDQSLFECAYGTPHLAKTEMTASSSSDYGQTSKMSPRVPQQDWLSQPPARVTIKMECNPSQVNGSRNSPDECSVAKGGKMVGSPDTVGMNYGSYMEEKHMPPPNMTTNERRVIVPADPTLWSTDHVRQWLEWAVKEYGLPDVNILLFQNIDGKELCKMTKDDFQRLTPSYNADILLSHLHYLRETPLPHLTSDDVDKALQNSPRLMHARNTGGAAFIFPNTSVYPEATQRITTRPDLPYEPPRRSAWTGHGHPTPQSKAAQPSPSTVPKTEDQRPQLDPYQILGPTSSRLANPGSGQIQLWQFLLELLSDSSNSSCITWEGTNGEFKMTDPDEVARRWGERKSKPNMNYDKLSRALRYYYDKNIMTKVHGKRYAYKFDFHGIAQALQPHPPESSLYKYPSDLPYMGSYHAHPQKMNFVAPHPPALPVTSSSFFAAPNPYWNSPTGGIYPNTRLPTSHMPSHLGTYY
An outline of the steps:
as §1

In experiment [5] the target is ELF1 (Homo sapiens, UniProt P32519 1-619). In a few lines:
as §1

For experiment [6], the target named is T5, EHF (Homo sapiens, UniProt Q9NZC4 1-300).
T5 sequence: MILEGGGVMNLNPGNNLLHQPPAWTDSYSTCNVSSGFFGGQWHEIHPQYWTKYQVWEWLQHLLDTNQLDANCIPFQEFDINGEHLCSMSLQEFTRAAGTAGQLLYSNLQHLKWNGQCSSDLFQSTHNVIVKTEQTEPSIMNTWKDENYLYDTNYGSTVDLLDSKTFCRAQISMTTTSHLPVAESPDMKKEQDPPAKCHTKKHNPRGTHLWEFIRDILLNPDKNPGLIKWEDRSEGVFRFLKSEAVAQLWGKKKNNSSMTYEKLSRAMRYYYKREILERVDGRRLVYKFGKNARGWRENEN
In a few lines:
as §1

In experiment [7] the target is SPIB (Homo sapiens, UniProt Q01892 1-262). An outline of the steps: as §1
Chain of SPIB (Q01892 whole entry): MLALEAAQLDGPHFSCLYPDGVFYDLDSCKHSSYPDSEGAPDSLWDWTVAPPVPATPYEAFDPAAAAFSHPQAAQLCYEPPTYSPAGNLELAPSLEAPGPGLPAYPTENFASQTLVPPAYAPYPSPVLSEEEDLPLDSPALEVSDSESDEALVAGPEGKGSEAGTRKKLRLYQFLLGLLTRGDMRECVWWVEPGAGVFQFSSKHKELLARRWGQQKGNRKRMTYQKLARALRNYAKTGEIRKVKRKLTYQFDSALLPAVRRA
The target in experiment [8] is T6, ELK3 (Homo sapiens, UniProt P41970 1-407).
T6 sequence: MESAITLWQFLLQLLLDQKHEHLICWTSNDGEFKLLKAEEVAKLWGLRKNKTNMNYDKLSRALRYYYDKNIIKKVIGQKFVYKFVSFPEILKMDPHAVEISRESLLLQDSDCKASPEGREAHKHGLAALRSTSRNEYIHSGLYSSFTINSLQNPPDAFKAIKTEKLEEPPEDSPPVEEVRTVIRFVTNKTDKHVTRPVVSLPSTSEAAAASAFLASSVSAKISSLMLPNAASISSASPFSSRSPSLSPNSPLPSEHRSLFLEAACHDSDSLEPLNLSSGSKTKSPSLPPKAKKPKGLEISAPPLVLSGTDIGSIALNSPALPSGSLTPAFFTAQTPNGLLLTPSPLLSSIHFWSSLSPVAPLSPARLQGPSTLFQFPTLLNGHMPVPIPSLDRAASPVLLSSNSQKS
In a few lines:
as §1

The target in experiment [9] is T7, FEV (Homo sapiens, UniProt Q99581 1-238).
T7 sequence: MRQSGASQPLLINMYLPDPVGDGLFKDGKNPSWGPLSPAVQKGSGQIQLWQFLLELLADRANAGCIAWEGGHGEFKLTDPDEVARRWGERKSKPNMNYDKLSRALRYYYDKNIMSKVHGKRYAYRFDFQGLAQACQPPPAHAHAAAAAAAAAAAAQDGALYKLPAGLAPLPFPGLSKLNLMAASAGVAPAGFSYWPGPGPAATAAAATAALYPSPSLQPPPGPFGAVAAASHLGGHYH
In a few lines: as §1

Experiment [10] has as its target ETV5 (Homo sapiens, UniProt P41161 1-510). In a few lines: as §1
Experiment [11] has as its target T8, SPIC (Homo sapiens, UniProt Q8N5J4 1-248).
T8 sequence: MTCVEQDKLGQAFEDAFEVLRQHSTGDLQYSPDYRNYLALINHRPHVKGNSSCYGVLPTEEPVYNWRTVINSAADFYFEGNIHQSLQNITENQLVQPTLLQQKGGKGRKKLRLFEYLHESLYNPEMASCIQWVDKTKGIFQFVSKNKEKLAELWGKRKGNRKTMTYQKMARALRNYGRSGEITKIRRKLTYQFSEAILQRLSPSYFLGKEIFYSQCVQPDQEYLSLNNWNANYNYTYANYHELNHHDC
In a few lines:
as §1

Experiment [12] has as its target ELF4 (Homo sapiens, UniProt Q99607 1-663). In a few lines:
as §1

Experiment [13] concerns the target T9, ELK4 (Homo sapiens, UniProt P28324-2 1-405).
T9 sequence: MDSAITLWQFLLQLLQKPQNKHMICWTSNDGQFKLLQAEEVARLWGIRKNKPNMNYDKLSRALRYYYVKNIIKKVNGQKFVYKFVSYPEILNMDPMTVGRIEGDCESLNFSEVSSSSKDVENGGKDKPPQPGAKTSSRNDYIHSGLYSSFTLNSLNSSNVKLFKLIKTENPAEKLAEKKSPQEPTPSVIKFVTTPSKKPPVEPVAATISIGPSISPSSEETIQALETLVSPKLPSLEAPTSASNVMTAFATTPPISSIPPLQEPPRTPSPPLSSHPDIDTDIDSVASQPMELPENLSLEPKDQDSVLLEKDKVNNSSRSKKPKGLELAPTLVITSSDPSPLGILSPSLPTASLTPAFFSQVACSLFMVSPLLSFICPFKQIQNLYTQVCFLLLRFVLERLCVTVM
An outline of the steps:
as §1

For experiment [14], the target named is T10, ETV2 (Homo sapiens, UniProt O00321 1-342).
T10 sequence: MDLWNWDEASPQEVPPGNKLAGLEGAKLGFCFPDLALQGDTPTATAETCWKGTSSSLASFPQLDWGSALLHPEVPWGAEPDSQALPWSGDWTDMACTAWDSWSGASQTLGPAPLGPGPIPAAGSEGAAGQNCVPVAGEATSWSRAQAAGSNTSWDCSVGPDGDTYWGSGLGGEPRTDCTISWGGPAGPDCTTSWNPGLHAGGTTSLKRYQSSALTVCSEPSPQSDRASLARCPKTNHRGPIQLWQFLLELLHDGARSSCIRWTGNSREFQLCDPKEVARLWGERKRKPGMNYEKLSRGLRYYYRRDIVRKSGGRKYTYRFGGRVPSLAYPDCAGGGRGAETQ
In a few lines:
as §1

For experiment [15], the target named is T11, ELF3 (Homo sapiens, UniProt P78545 1-371).
T11 sequence: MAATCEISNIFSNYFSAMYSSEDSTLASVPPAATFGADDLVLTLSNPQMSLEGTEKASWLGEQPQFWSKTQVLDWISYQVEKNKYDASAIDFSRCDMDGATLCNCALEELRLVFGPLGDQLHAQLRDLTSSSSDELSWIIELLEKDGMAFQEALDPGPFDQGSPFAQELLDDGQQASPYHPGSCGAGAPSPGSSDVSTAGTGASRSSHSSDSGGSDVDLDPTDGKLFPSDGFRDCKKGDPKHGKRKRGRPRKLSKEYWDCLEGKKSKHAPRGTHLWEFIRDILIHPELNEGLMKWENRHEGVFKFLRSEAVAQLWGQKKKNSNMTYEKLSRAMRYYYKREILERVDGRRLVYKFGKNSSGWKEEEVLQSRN
An outline of the steps:
as §1

Experiment [16] addresses ETV1 (Homo sapiens, UniProt P50549 1-477). An outline of the steps: as §1

Chain of ELF4 (Q99607 whole entry): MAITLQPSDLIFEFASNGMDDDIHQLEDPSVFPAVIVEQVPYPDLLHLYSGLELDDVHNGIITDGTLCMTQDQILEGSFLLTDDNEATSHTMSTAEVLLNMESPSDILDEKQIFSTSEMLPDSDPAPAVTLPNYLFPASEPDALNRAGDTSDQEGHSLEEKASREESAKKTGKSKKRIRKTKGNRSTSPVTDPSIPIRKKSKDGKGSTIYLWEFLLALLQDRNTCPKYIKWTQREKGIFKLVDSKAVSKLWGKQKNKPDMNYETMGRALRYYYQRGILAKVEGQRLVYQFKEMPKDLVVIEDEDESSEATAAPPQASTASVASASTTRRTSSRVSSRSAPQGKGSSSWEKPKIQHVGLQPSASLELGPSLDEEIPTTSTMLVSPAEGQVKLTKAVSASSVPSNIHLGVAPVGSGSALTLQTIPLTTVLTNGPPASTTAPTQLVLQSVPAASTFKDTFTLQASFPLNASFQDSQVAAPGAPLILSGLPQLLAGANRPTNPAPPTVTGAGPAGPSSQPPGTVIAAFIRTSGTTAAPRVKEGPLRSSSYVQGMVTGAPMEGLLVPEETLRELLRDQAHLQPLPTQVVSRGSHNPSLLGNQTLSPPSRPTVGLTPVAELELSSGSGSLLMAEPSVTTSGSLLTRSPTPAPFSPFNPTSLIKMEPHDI
Chain of ELF1 (P32519 whole entry): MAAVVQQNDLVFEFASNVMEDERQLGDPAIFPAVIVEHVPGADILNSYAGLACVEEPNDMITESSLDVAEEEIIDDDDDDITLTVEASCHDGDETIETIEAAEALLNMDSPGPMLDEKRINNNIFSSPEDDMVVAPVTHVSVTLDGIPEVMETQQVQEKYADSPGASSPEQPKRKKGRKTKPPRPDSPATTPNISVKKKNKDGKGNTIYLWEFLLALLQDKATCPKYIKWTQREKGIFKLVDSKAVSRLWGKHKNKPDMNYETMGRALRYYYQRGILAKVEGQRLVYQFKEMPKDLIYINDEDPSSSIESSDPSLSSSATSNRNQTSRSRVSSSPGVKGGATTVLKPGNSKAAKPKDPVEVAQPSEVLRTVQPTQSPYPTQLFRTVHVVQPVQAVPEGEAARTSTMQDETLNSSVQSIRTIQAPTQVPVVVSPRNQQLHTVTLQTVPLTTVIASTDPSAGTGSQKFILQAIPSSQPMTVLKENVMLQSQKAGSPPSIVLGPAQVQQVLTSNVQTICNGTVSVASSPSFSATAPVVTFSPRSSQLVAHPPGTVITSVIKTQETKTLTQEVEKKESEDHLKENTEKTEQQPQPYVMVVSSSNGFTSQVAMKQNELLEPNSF
Chain of ETV5 (P41161 whole entry): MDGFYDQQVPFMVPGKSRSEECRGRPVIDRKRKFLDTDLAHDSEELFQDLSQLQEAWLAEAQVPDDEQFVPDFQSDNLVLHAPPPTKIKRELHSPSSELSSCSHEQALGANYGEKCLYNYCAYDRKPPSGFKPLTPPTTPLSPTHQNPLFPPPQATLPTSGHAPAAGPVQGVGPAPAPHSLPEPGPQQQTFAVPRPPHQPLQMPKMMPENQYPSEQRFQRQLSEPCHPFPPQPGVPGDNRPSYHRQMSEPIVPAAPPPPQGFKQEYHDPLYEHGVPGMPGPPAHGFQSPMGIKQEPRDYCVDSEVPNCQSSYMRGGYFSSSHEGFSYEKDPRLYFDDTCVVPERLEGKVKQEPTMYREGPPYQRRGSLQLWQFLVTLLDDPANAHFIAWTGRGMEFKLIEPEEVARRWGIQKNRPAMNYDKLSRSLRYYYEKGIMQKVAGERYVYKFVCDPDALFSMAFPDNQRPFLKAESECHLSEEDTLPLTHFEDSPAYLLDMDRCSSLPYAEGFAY
Chain of ETV1 (P50549 whole entry): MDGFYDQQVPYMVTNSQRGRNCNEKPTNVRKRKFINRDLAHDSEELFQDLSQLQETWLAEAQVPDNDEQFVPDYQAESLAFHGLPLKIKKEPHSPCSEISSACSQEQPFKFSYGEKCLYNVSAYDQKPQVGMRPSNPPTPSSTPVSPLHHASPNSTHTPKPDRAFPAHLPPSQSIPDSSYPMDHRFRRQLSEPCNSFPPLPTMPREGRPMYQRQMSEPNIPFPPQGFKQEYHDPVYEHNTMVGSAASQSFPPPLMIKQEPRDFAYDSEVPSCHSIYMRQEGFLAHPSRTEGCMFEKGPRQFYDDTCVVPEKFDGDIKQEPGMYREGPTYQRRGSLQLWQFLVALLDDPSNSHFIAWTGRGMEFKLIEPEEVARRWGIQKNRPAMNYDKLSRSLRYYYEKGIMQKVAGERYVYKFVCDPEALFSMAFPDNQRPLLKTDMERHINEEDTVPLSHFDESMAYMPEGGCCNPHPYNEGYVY

Turning to ACACCC, the binding signal in experiment [1] is 1.18 fold enrichment (6-mer frequency, TF over GST control); in [2], 1.16 fold enrichment (6-mer frequency, TF over GST control); in experiment [3] it was 1.16 fold enrichment (6-mer frequency, TF over GST control); in [4], 1.11 fold enrichment (6-mer frequency, TF over GST control); in [5], 1.09 fold enrichment (6-mer frequency, TF over GST control); in [6] it was 1.11 fold enrichment (6-mer frequency, TF over GST control). Besides, the binding signal in experiment [7] was 1.17 fold enrichment (6-mer frequency, TF over GST control); in experiment [8], 1.08 fold enrichment (6-mer frequency, TF over GST control); in experiment [9] it was 1.08 fold enrichment (6-mer frequency, TF over GST control); in experiment [10], 1.08 fold enrichment (6-mer frequency, TF over GST control); in experiment [11] it was 1.19 fold enrichment (6-mer frequency, TF over GST control); in experiment [12], 1.07 fold enrichment (6-mer frequency, TF over GST control). Also, the binding signal in experiment [13] is 1.05 fold enrichment (6-mer frequency, TF over GST control); in experiment [14], 1.07 fold enrichment (6-mer frequency, TF over GST control); in [15], 1.01 fold enrichment (6-mer frequency, TF over GST control); in [16], 1.14 fold enrichment (6-mer frequency, TF over GST control).
